The list is not random: actives were taken first. Their share in the collection is about 19%.
ASM inhibitor: Inhibitors of Secretory Acid Sphingomyelinase (S-ASM): qHTS; Sphingomyelin phosphodiesterase (Homo sapiens), P17405; placental ASM, HMU-PC fluorogenic substrate, 60 min; Potency, µM (top dose mostly 57.5 µM), without a hit: at the top dose activity change, negative = inhibition, actives largely listed as inhibitors; 340,000 compounds, 0.006% hits; AID 504937, 2011; also: potency is read from the fitted curve at half-maximal effect
Target sequence (P17405 47-631 limits assumed): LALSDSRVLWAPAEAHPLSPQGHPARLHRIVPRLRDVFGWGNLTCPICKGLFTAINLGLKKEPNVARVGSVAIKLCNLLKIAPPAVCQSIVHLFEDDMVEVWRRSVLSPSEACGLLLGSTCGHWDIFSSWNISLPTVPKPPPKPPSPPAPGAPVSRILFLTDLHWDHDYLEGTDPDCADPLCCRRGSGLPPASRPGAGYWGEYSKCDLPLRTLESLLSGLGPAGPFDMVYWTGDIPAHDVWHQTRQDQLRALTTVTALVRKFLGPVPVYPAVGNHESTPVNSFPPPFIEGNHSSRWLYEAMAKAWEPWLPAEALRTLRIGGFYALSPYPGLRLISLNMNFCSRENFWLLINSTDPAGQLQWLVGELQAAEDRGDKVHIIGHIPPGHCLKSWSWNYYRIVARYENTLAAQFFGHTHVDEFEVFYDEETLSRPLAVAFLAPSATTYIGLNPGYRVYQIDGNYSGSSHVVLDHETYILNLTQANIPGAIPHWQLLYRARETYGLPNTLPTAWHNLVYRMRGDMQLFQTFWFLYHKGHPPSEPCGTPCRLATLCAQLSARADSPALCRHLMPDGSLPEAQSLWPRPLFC
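Fluorescence read-out (Ex 386 nm, Em 447 nm) after stopping the reaction at pH 10. Enzyme: ASM from human placenta; substrate HMU-PC0, 9 uM final; 60 min, 37 °C. Compound preincubation 10 min, ambient temperature.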
DT40 TDP1 no CPT: qHTS for Inhibitors of human tyrosyl-DNA phosphodiesterase 1 (TDP1): qHTS in cells in absence of CPT; DT40 Tdp1-/- hTDP1 cells, no CPT, ATP luminescence, 48 h; Potency, µM (highest dose often 46.2 µM), without a hit: top-dose activity change, negative = growth inhibition, usual class: inhibitors; 420,000 compounds, 15% hits; AID 686978, 2013; also: potency is read from the fitted curve at half-maximal effect; % is scaled to controls: 0 for no effect and ±100 for the full control effect; nearly all actives have a fitted effect of over 55% in size
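Chicken DT40 Tdp1-/- cells complemented with human TDP1, screened without camptothecin (DMSO vehicle only), 400 cells/well. Compounds pin-transferred, cells incubated at 37 °C for at least 48 hr. Growth read as ATP-dependent luminescence (CellTiter-Glo, 30 min at RT).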
HepG2 viability: qHTS for Inhibitors of TGF-b: Cytotox Counterscreen. HepG2 CAGA-GFP viability, ATP luminescence, 18 h. Potency, µM (doses to about 46.1 µM), inactives show at the top dose activity change, negative = cytotoxicity, hits mostly cytotoxic. 410,000 compounds, 0.76% hits; also: potency is read from the fitted curve at half-maximal effect
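HepG2 CAGA-GFP cells (1000/well, DMEM with 1% FBS) received compound, then TGF-beta at 500 pg/mL final, and were incubated 18 hours at 37 degrees C. Viability was read by CellTiter-Glo luminescence. Media-only wells were set as complete cell-killing and DMSO as no toxicity.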
IL1B secr inh: qHTS for Inhibitors of Inflammasome Signaling: IL-1-beta AlphaLISA Primary Screen; THP-1 LPS/ATP IL-1B secretion, AlphaLISA, 16 h; stronger effect = lower value; activity change, % at 57.5 µM; 360,000 compounds, 4.7% hits; AID 743279, 2014; in the data active = activity change below about -50%; inconclusive = mostly about -30% to -49%; also: % is scaled to controls: 0 for no effect and ±100 for the full control effect
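Secreted IL-1B measured by AlphaLISA bead assay after 16 h compound exposure of THP-1 cells; compounds (final up to 57.5 uM) added 1 h before LPS (250 ng/mL) and ATP (1.25 mM) stimulation; lower signal means less secretion.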
TDP1 cell CPT: qHTS for Inhibitors of human tyrosyl-DNA phosphodiesterase 1 (TDP1): qHTS in cells in presence of CPT. chicken DT40 Tdp1-/-;hTDP1 cells + 20 nM CPT, ATP luminescence, 48 h. 420,000 compounds, 12% hits. Potency, µM (top dose mostly 46.2 µM), for the others: top-dose activity change, negative = growth inhibition, usual class: inhibitors. AID 686979, 2013; also: potency is read from the fitted curve at half-maximal effect; % is scaled to controls: 0 for no effect and ±100 for the full control effect; nearly all actives have a fitted effect of over 55% in size
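Cell growth measured by CellTiter-Glo luminescence after a minimum 48 h, 37 C compound exposure with 20 nM CPT in Tdp1-knockout DT40 cells stably expressing hTDP1, seeded 400/well; qHTS titration format.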
TGFb inhibitor: qHTS for Inhibitors of TGF-b; HepG2 CAGA-GFP TGF-b/SMAD3 reporter, GFP fluorescence, 18 h; TGF-beta stimulated, 500 pg/mL final; 410,000 compounds, 1.2% hits; Potency, µM (series often up to 46.1 µM), for the others: top-dose activity, negative = inhibition, actives largely listed as inhibitors; also: potency is read from the fitted curve at half-maximal effect; % is scaled to controls: 0 for no effect and ±100 for the full control effect; nearly all actives have a fitted effect of over 65% in size
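HEPG2 CAGA-GFP reporter cells (1000/well, DMEM with 1% FBS) received compounds, then recombinant TGF-beta at 500 pg/mL final for 18 hours at 37 degrees C. Per-cell GFP summed per well was normalised to unstimulated and stimulated DMSO controls before curve fitting.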
Numbers without * were called inactive; ? = inconclusive; . = not tested or not shown; [ ] = another dose, or the depositor's remark. Unless noted, calls follow the shape of the dose curve; as a rule, active = well fitted curve in the direction sought with a large enough effect; inconclusive = small, poorly fitted or top-dose-only effect, or another doubt; inactive = no such curve, though single readings can be large; an effect the other way counts as inactive or inconclusive.

SMILES	ASM inhibitor	DT40 TDP1 no CPT	HepG2 viability	IL1B secr inh	TDP1 cell CPT	TGFb inhibitor
COc1ccc(C(=O)Nc2ccccc2-c2nc(-c3ccc(OC)cc3)no2)cc1	.	-9.1%	2.1%	.	-7.6%	27.5%
COc1ccc(C(=O)NC2CC3CCCC(C2)N3CC(C)C)cc1 (stereo unspecified)	1.6%	-5.6%	-1.2%	10.7	1.8%	-13.6%
CCN1CCN(c2ccc(S(=O)(=O)N3CCOCC3)cc2NC(=O)/C=C/c2cccc(OC)c2OC)CC1	-0.9%	-12.7%	-15.0%	?	-5.5%	?
COc1ccccc1N1CCN(C(=O)C2CCN(S(=O)(=O)c3ccc4c(c3)CC(C)N4C(=O)C3CC3)CC2)CC1 (stereo unspecified)	-5.7%	?	-29.2%	-52.6*	?	-19.4%
COc1cc(-c2cnc3ccccc3c2)cc2c1OCCN(S(=O)(=O)C[C@]13CC[C@H](CC1=O)C3(C)C)C2	.	?	.	.	21.6%[9.04 µM]	.
CCCCNc1ncnc2c1cnn2-c1ccccc1	-1.4%	2.59µM*	-1.8%	-13.0	2.31µM*	-32.5%
COc1cccc(-c2ccc3c(c2)C2CC3CCN2C(C)=O)c1 (stereo unspecified)	-0.6%	?	-26.5%	19.3	-1.7%	-3.1%
Cc1ccc(Cn2c(C(=O)O)c(CNC3CCCC3)c3ccc(C)cc32)cc1	.	?	4.0%	.	?	-0.2%
CS(=O)(=O)c1ccc(C(=O)Nc2nc(-c3ccco3)c(-c3ccco3)s2)cc1	-22.1%	20.6µM*	-16.2%	?	?	-5.6%
COc1ccc(CN(C)C(=O)CNC(=O)c2cccs2)c(OC)c1	3.2%	12.9%	-27.1%	4.3	8.5%	1.8%
Cc1nn(CC(=O)N2CCN(c3cccc(C(F)(F)F)c3)CC2)c(=O)c2cccn12	-1.3%	23.1µM*	-18.3%	-5.4	14.6µM*	-7.4%
Nc1c(C(=O)N/N=C/c2cccnc2)oc2nc(-c3ccco3)cc(-c3ccco3)c12	132.2%	0.461µM*	-48.4%	-11.4	2.91µM*	21.2%
COC(=O)C(Cc1c[nH]c2ccccc12)NC(=O)C1CC1 (stereo unspecified)	4.9%	-0.7%	7.4%	8.6	4.1%	-7.4%
CCN(CC)C(=O)CSCc1cnn(-c2ccccc2)c1-n1cccc1	-2.7%	16.4µM*	-0.9%	-21.2	?	-8.6%
Cc1ccccc1NC(=O)CNC(=O)N1CC(=O)Nc2ccccc21	.	4.9%	7.6%	19.6	2.6%	2.7%
O=S(=O)(Nc1cccc2cccnc12)c1cccs1	.	.	-18.4%	.	.	2.24µM*
CN(Cc1ccccc1)c1ccc(/C=C/c2nc3ccccc3s2)cc1	.	0.1µM*	-84.6%	.	0.316µM*	?
CCCCNc1ncnc2c1cnn2-c1ccc(Cl)cc1	-0.8%	4.61µM*	-3.8%	-4.0	3.66µM*	?
CCOc1ccc(C2/C(=C(\O)c3ccc4c(c3)OCCO4)C(=O)C(=O)N2Cc2cccnc2)cc1OCC (stereo unspecified)	4.1%	1.0%	-17.3%	19.6	18.2%	-1.0%
CCCC(=O)Nc1ccc(Sc2ccc([N+](=O)[O-])cc2)cc1	-19.1%	2.31µM*	-16.0%	?	2.31µM*	-10.7%
COc1ccc(S(=O)(=O)NCC(c2ccc(N(C)C)cc2)N2CCc3ccccc32)cc1 (stereo unspecified)	.	?	-15.5%	.	?	-15.9%
Cc1cc(C)c(NC(=O)COc2cccnc2[N+](=O)[O-])c(C)c1	-0.5%	-5.7%	5.4%	37.6	1.1%	1.2%
CN(C)CCCNC(=O)CC(c1ccccc1)c1ccccc1O (stereo unspecified)	16.6%	-14.0%	-2.6%	0.0	4.5%	10.5%
CCOC(=O)[C@]12Cc3c(cc(OC)c(OC)c3OC)[C@H]1N(Cc1ccccc1)C(=O)c1cc(F)c(F)cc12	.	25.9µM*	.	-67.8*	?	.
Cc1ccc(-c2csc(NC(=O)Cc3ccc(F)cc3)n2)o1	-4.3%	-11.4%	3.8%	-64.6*	-5.9%	?
SMILES	ASM inhibitor	DT40 TDP1 no CPT	HepG2 viability	IL1B secr inh	TDP1 cell CPT	TGFb inhibitor
Cc1ccccc1NS(=O)(=O)c1ccc(C(=O)NN2CCCCC2)cc1	-3.5%	-12.3%	-23.6%	0.0	-5.8%	10.8%
COc1cccc(NC(c2nnc(-c3ccccc3)o2)c2ccc(F)cc2Cl)c1 (stereo unspecified)	.	?	-14.5%	.	?	-20.7%
CCC(C)NC(=O)c1sc2nc(C)c(C(=O)Nc3ccc(C)cc3C)c(-c3ccc(Br)cc3)c2c1N (stereo unspecified)	.	?	-5.8%	.	?	4.9%
Cc1ccccc1CNC(=O)CC1C(=O)NCCN1Cc1c(F)cccc1Cl (stereo unspecified)	4.0%	?	-7.2%	-19.0	-6.3%	5.2%
Cc1cc(C(=O)COc2cccnc2[N+](=O)[O-])c(C)n1Cc1ccco1	10.8%	25.9µM*	-20.5%	5.4	?	-25.4%
C=Cc1ccc(Cn2nc(-c3ccc(C)cc3)ccc2=O)cc1	?	?	-24.2%	-78.8*	?	?
CS(=O)(=O)c1ccc(-c2sc3ccccc3c2C#CCCO)cc1	6.7%	?	-32.8%	-17.6	16.4µM*	11.2µM*
COc1ccc(CN2C(=O)c3ccccc3C2c2nnnn2-c2ccc3c(c2)OCCO3)cc1 (stereo unspecified)	.	16.4µM*	.	-18.6	?	.
CCN(CC)CCNC(=O)c1ccc2c(c1NCCO)C(=O)c1ccccc1C2=O	?	14.6µM*	1µM*	-53.3*	16.4µM*	1.26µM*
CCOc1ccc(-c2nc(N)ncc2Oc2ccccc2Br)c(O)c1	-10.5%	?	11.2µM*	-22.2	?	?
CN(C)c1ccc(/C=N/NC(=S)NCc2ccco2)cc1	110.4%	18.4µM*	-23.4%	-18.6	?	-16.2%
CCCS(=O)(=O)N1CCN=C1SCc1ccc(F)cc1	3.3%	?	-24.2%	-5.8	-24.0%	-9.8%
Cn1cnc(S(=O)(=O)N2CCC(C(=O)N3CCN(c4cccc(C(F)(F)F)c4)CC3)CC2)c1	.	?	-6.8%	.	?	-1.7%

Screening data from PubChem BioAssay.
